Source: PubChem BioAssay
Records with an inconclusive call do not appear. Activity calls are given as the source filed them.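 The calls were made as follows, unless noted: active = normalized viability below 100% at a tested concentration; inactive = the rest.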

Tests used:
[1] = viability loss in pontine glioma line – cell-based, SU-DIPG-XVII, MIPE5.0, CellTiter-Glo, qHTS, dose response (AID 1347060; cut-off not given, nearly all actives have AC50 up to about 26 µM;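 as to AC50: cells exposed to compound for 48 hours before viability readout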); conditions: CellTiter-Glo ATP luminescence
[2] = viability loss in pontine glioma line – cell-based, SU-DIPG-XIII, MIPE4.0, CellTiter-Glo, qHTS, dose response (AID 1347061; cut-off not given, nearly all actives have AC50 up to about 37 µM;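 also: cells exposed to compound for 48 hours before readout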); conditions: CellTiter-Glo ATP luminescence
[3] = viability loss in pontine glioma line – cell-based, JHH-DIPG-1, MIPE4.0, CellTiter-Glo, qHTS, dose response (AID 1347062; cut-off not given, nearly all actives have AC50 up to about 27 µM;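 as to AC50: cells exposed to compound for two days before readout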); conditions: JHH-DIPG-1 viability, CellTiter-Glo ATP luminescence
[4] = viability loss in pontine glioma line – cell-based, SU-DIPG-IV, MIPE4.0, CellTiter-Glo, qHTS, dose response (AID 1347063; cut-off not given, nearly all actives have AC50 up to about 30 µM;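 also: compound exposure lasted 48 hours before the viability readout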); conditions: CellTiter-Glo ATP luminescence
[5] = viability loss in pontine glioma line – cell-based, SU-DIPG-XIII, MIPE5.0, CellTiter-Glo, qHTS, dose response (AID 1347064; cut-off not given, nearly all actives have AC50 up to about 23 µM;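 as to AC50: cells exposed to compound for 48 hours before the viability read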); conditions: CellTiter-Glo ATP luminescence
[6] = viability loss in pontine glioma line – cell-based, SU-DIPG-XXV, MIPE5.0, CellTiter-Glo, qHTS, dose response (AID 1347065; cut-off not given, nearly all actives have AC50 up to about 26 µM;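 also: cells exposed to compound for 48 hours before ATP readout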); conditions: CellTiter-Glo ATP luminescence
[7] = growth inhibition of DIPG cells – cell-based, MIPE4.0 library, CellTiter-Glo luminescence, qHTS (AID 1347066; cut-off not given, nearly all actives have AC50 up to about 30 µM;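 also: cells exposed to compound for 48 hours before readout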); conditions: SU-DIPG-VI viability, CellTiter-Glo ATP luminescence
[8] = JHH-DIPG-1 glioma cell viability, MIPE5.0 library, CellTiter-Glo luminescence, qHTS (AID 1347067; cut-off not given, nearly all actives have AC50 up to about 26 µM;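 also: cells exposed to compound for 48 hours before readout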); conditions: JHH-DIPG-1 glioma viability, CellTiter-Glo ATP luminescence
[9] = growth inhibition of DIPG cells – cell-based, MIPE5.0 library, qHTS (AID 1347068; cut-off not given, nearly all actives have IC50 up to about 30 µM;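 as to IC50: cells exposed to compound for 48 hours before viability readout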); conditions: SU-DIPG-XXV viability
[10] = viability loss with induced miR-34 in A549 – imaging, A549 dox-inducible miR-34, nuclei and caspase counts, primary screen (AID 1347080;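 active = compounds whose cell count with miR-34 switched on is under 0.7 times the count with it off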); conditions: A549 miR-34 inducible, Hoechst nuclei count, 48 h
[11] = compounds altering HSF1 focus formation in cells – imaging, Selleck Cancer Library (AID 1347162; in the data active = plate-normalised HSF1 focus index below about 0.46); conditions: human cells, HSF1 nuclear foci imaging, at 10 µM; SSMD: measured here: HSF1 foci SSMD mean; cell count: measured here: cell number; plate-normalised HSF1 focus index: stronger effect = lower value
[12] = MELAS cybrid and Rieske KO viability enhancers – cell-based, MELAS cybrids, Rieske KO mouse fibroblasts, CellTiter-Glo, primary screen (AID 1508586;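 active = mean z-score across replicates of 1.96 or higher in either the MELAS or the Rieske mutant cell line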;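 also: z relative to plate mean and SD of compound and empty wells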); conditions: low glucose
[13] = drug combination growth inhibition, ovarian cancer – cell-based, oncology-focused library, rucaparib conditional, profiling panel (AID 1508598); conditions: patient-derived ovarian cancer cells, CellTiter-Glo viability, 144 h, stronger effect = lower value
[14] = at 0.000305 µM, OCI-C5x cells, with rucaparib 10 µM, 100% = cells with rucaparib alone
[15] = at 0.000305 µM, OCI-C5x cells, without rucaparib
[16] = at 0.000305 µM, OCI-P5x cells, with rucaparib 20 µM, 100% = cells with rucaparib alone
[17] = at 0.000305 µM, OCI-P5x cells, without rucaparib
[18] = at 0.00122 µM, OCI-C5x cells, with rucaparib 10 µM, 100% = cells with rucaparib alone
[19] = at 0.00122 µM, OCI-C5x cells, without rucaparib
[20] = at 0.00122 µM, OCI-P5x cells, with rucaparib 20 µM, 100% = cells with rucaparib alone
[21] = at 0.00122 µM, OCI-P5x cells, without rucaparib
[22] = at 0.00488 µM, OCI-C5x cells, with rucaparib 10 µM, 100% = cells with rucaparib alone
[23] = at 0.00488 µM, OCI-C5x cells, without rucaparib
[24] = at 0.00488 µM, OCI-P5x cells, with rucaparib 20 µM, 100% = cells with rucaparib alone
[25] = at 0.00488 µM, OCI-P5x cells, without rucaparib
[26] = at 0.0195 µM, OCI-C5x cells, with rucaparib 10 µM, 100% = cells with rucaparib alone
[27] = at 0.0195 µM, OCI-C5x cells, without rucaparib
[28] = at 0.0195 µM, OCI-P5x cells, with rucaparib 20 µM, 100% = cells with rucaparib alone
[29] = at 0.0195 µM, OCI-P5x cells, without rucaparib
[30] = at 0.0781 µM, OCI-C5x cells, with rucaparib 10 µM, 100% = cells with rucaparib alone
[31] = at 0.0781 µM, OCI-C5x cells, without rucaparib

CC(C)(C)c1cc(C(=O)O)c(NC(=O)Nc2ccc3[nH]ncc3c2)s1
inactive: outcome [1] | outcome [2] | outcome [3] | outcome [4] | outcome [5] | outcome [6] | outcome [7] | outcome [8] | outcome [9]

CN1CCC(CNc2ccc3ncc(-c4cccc(OC(F)(F)F)c4)n3n2)CC1
1.66: SSMD [11]
0.583: fold change ([10]; measured here: relative caspase fold change +Dox/-Dox)
4380: cell count ([10]; measured here: total cells with miR-34 induction, stronger effect = lower value)
inactive: fold change ([10]; stronger effect = lower value, cell number ratio, induced over uninduced) 0.872 | plate-normalised HSF1 focus index [11] 1.1 | z-score ([12]; MELAS cybrid survival, CellTiter-Glo 48 h, stronger effect = higher value) -0.102 | viability [13, 14] 112% | viability [13, 15] 115% | viability [13, 18] 110% | viability [13, 19] 113% | viability [13, 20] 100% | viability [13, 22] 106% | viability [13, 23] 106% | viability [13, 26] 110% | viability [13, 27] 114% | viability [13, 30] 107% | viability [13, 31] 109% | viability ([13]; at 0.313 µM, OCI-C5x cells, with rucaparib 10 µM, 100% = cells with rucaparib alone) 110% | viability ([13]; at 0.313 µM, OCI-C5x cells, without rucaparib) 104% | viability ([13]; at 1.25 µM, OCI-C5x cells, with rucaparib 10 µM, 100% = cells with rucaparib alone) 130% | viability ([13]; at 5 µM, OCI-C5x cells, with rucaparib 10 µM, 100% = cells with rucaparib alone) 123% | viability ([13]; at 5 µM, OCI-C5x cells, without rucaparib) 115%
7290: cell count [11]
active: AC50 [1] 8.33 µM | AC50 [2] 18.7 µM | AC50 [3] 13.2 µM | AC50 [4] 18.7 µM | AC50 [5] 10.5 µM | AC50 [6] 5.25 µM | AC50 [7] 20.9 µM | AC50 [8] 2.63 µM | IC50 [9] 23.5 µM | viability [13, 16] 97.3% | viability [13, 17] 92.4% | viability [13, 21] 94.8% | viability [13, 24] 96.7% | viability [13, 25] 87.9% | viability [13, 28] 99.2% | viability [13, 29] 88% | viability ([13]; at 0.0781 µM, OCI-P5x cells, with rucaparib 20 µM, 100% = cells with rucaparib alone) 93.6% | viability ([13]; at 0.0781 µM, OCI-P5x cells, without rucaparib) 82.1% | viability ([13]; at 0.313 µM, OCI-P5x cells, with rucaparib 20 µM, 100% = cells with rucaparib alone) 89.6% | viability ([13]; at 0.313 µM, OCI-P5x cells, without rucaparib) 80.8% | viability ([13]; at 1.25 µM, OCI-C5x cells, without rucaparib) 98% | viability ([13]; at 1.25 µM, OCI-P5x cells, with rucaparib 20 µM, 100% = cells with rucaparib alone) 82.6% | viability ([13]; at 1.25 µM, OCI-P5x cells, without rucaparib) 70.9% | viability ([13]; at 5 µM, OCI-P5x cells, with rucaparib 20 µM, 100% = cells with rucaparib alone) 50.5% | viability ([13]; at 5 µM, OCI-P5x cells, without rucaparib) 46.6%
-1.76: z-score ([12]; Rieske KO mouse fibroblast survival, CellTiter-Glo 72 h)
5020: cell count ([10]; measured here: total cells without miR-34 induction)

Cn1c(=O)c(F)c(Nc2ccc(I)cc2F)c2c(=O)n(C[C@@H](O)CO)cnc21
1.8: SSMD [11]
inactive: outcome [7] | plate-normalised HSF1 focus index [11] 1.1 | viability [13, 14] 107% | viability [13, 15] 128% | viability [13, 17] 106% | viability [13, 18] 102% | viability [13, 19] 116% | viability [13, 22] 104% | viability [13, 23] 118% | viability [13, 26] 102% | viability [13, 27] 111% | viability [13, 31] 103%
active: AC50 [1] 0.0661 µM | AC50 [2] 0.264 µM | AC50 [3] 0.235 µM | AC50 [4] 3.32 µM | AC50 [5] 0.132 µM | AC50 [6] 0.295 µM | AC50 [8] 0.0661 µM | IC50 [9] 1.86 µM | viability [13, 16] 96.8% | viability [13, 20] 81.5% | viability [13, 21] 78.8% | viability [13, 24] 69% | viability [13, 25] 76.3% | viability [13, 28] 59.1% | viability [13, 29] 66.1% | viability [13, 30] 88.1%
7260: cell count [11]
